Compound activity (PubChem BioAssay)
A selection: hits, their analogues and other compounds. The true share with any hit is near 1.9%.
BJeLR viability = MLPCN primary cell-based screen for lethality selective to Ras in HRASV12 cells | BJeLR (HRASV12) viability, CellTiter-Glo ATP luminescence, 48 h | 300,000 tested, 0.17% active | AID 1554, 2009 | inhibition, % (no concentration beside the values); in the data active means inhibition above about 50%; inconclusive means no clear call, values can overlap the other calls
PriA SSB inh = inhibitors of Klebsiella pneumoniae PriA binding to SSB C-terminal tail, primary screen, biochemical, AlphaScreen; 430,000 tested, 0.6% active; inhibition, % at 33 µM; AlphaScreen SSBct-PriA binding, biotinylated peptide; in the data active means inhibition mostly above about 37%, no sharp cut-off; inactive means mostly below about 20%;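 further: plate controls were negative control peptide for no effect and reference peptide for full effect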
RecA intein inh = Mtb RecA intein splicing inhibitors, primary screen, biochemical, fluorescence, HTS; Protein RecA (Mycobacterium tuberculosis (strain ATCC 25618 / H37Rv)), P9WHJ3; cell-free RecA intein splicing; inhibition, % (concentration not given with the values); 290,000 tested, 0.75% active; AID 2221, 2009; in the data active means inhibition above about 30%; inconclusive means no clear call, values can overlap the other calls;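 further: 0% = vehicle wells and 100% = reference inhibitor control wells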
PrPC surface inh = inhibitors of human cell surface prion protein PrPC, primary screen, cell-based, TR-FRET | inhibition, % at 13.8 µM | Major prion protein (Homo sapiens), P04156 | AID 720596, 2013 | 370,000 tested, 0.43% active | TR-FRET read-out; in the data active means inhibition above about 24%; further: 0% = median of the test wells and 100% = reference compound wells
PrP UTR inh = inhibition of PrP 5' UTR reporter expression. cell-based PrP 5' UTR mRNA reporter, plate reader. inhibition, % (no concentration beside the values). 340,000 tested, 0.35% active. AID 488862, 2010; in the data active means inhibition above about 52%; further: 0 = median of the neutral control wells
PfHsp40 yeast = rescue of yeast from PfHsp40 toxicity, primary screen, S. cerevisiae, ATP luminescence | growth rescue, % at 12.5 µM | 340,000 tested, 0.68% active | S. cerevisiae expressing PfHsp40, growth rescue | AID 504582, 2011; in the data active means growth rescue above about 28%, passing the limit was not always enough; inconclusive means no clear call, values can overlap the other calls;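 further: yeast W303a lacking pdr1 and pdr3 grown in galactose medium; growth measured after three days at 30 °C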
Numbers without * were called inactive; ? = inconclusive; . = not tested or not shown.

SMILES	BJeLR viability	PriA SSB inh	RecA intein inh	PrPC surface inh	PrP UTR inh	PfHsp40 yeast
COc1ccc(C2=C(N)c3ccccc3C2=O)cc1	1	0	2	.	-83	1
Oc1cc(-c2ccncc2)cc2cccnc12	.	55*	.	-16	-19	12
CCc1nc2ccccc2c(=O)n1NC(=O)c1c(O)c2ccccc2n(CC)c1=O	2	1	1	4	3	181*
CC(CC(=O)Nc1ccccn1)=NNC(=O)c1ccc(C)cc1	.	-14	.	.	.	.
O=C(NCc1cccc(Oc2ccccn2)c1)NC1CCCC1	.	10	.	.	.	.
c1ccc(CNc2nc3ccccc3n3cnnc23)nc1	-2	-6	0	-1	-14	-2
O=c1oc2cc(S(=O)(=O)N3CCOCC3)ccc2n1Cc1ccc([N+](=O)[O-])cc1	.	48*	.	.	.	.
COc1ccc(CN2CCN(C(=O)c3cc4c(=O)[nH]c(C)cn4n3)CC2)c(OC)c1OC	.	-18	.	.	.	.
CCCc1cc(=O)[nH]c(-n2nc(C)cc2NC(=O)C(C)(C)CCl)n1	.	44*	.	.	.	.
COc1ccc(N2C(=O)/C(=C\c3ccco3)N=C2SCC(=O)NC(C)(C)C)cc1Cl	15	-1	38*	-4	-10	-1
O=c1[nH]c(=O)n([C@H]2C[C@H](O)[C@@H](CO)O2)cc1F	93*	-7	-2	12	35	-1
Cc1cc(Cl)ccc1C(=O)C1CCCN(C(=O)c2cncs2)C1 (stereo not drawn)	7	6	2	-8	1	377*
COc1ccc(CNC(=O)COC(=O)c2c[nH]c(=O)[nH]c2=O)cc1OC	4	-17	-3	-2	-22	34*
COc1cc(C(=O)Nc2nc3c(C)cccc3s2)cc(OC)c1OC	.	-9	.	.	.	.
CCCCCCCCCCn1c2c(c(=N)c3c1CCC3)CCC2	56*	2	32*	48*	5	291*
Nc1nc2sc3c(c2c(=O)s1)CCCC3	-4	4	1	-4	-50	290*
O=C(Nc1ccccc1)C1=C[C@H](c2coc3ccccc3c2=O)C[C@H](OCc2ccc(CO)cc2)O1	-6	14	9	1	-16	-2
Cc1ccc(CN=c2c([N+](=O)[O-])nn(-c3ccc(Cl)cc3)n2O)cc1	26	15	0	-27	.	52*
COc1ccc(NC(=S)NCc2ccc3c(c2)cc(C)n3C)cc1	-4	75*	0	-11	-6	-1
COC(=O)c1ccc(-n2c(C)cc(C(=O)CCl)c2C)cc1	5	0	35*	4	-13	1
O=[N+]([O-])c1cc([N+](=O)[O-])c2cccnc2c1Oc1ccccc1O	-3	35	-4	-11	21	0
Clc1ccc(-c2cnnc(-c3ccccn3)n2)cc1	.	58*	.	-28	-27	?
CCc1ccc(CCC(=O)Nc2ncc(Cc3ccccc3Cl)s2)o1	57*	0	11	17	-16	4
O=C(O)c1ccc(COc2ccc(CO)cc2Cl)cc1	2	-10	1	0	-62	-1
O=C(CN1C(=O)COc2ccccc21)Nc1ccc(Cl)cc1	.	52*	.	.	.	.
SMILES	BJeLR viability	PriA SSB inh	RecA intein inh	PrPC surface inh	PrP UTR inh	PfHsp40 yeast
Nc1cc(O)c2ncccc2c1	.	140*	.	.	.	.
S=C(Nc1ccc2nsnc2c1)N1CCCCCC1	-5	-15	55*	-11	-33	1
CC(C)S(=O)(=O)Nc1ccc2c(c1)OCC(C)(C)C(=O)N2	.	1	.	.	.	.
COc1ccccc1-c1nc(SCC(=O)Nc2ccccc2F)n[nH]1	-5	-10	0	3	-3	-1
N#C/C(=C(/O)c1cccc(F)c1)c1nc2ccccc2s1	5	-2	0	2	-32	0
CCOC(=O)N1CCN(C(=O)CSc2nnc(Cn3c(=O)sc4ccccc43)n2CCc2ccccc2)CC1	.	-7	.	.	.	.
Cc1cc(N=Nc2ccccc2C)ccc1N	-3	81*	7	1	-59	21
CCCCCCCCNC(=O)CCNC(=O)c1ccc(C(C)(C)C)cc1	-5	-4	0	-4	-6	47*
COC(=O)c1cnc(NNC(=O)c2ccc([N+](=O)[O-])cc2)nc1C(F)(F)F	-1	-12	7	-29	-17	63*
Cc1cccc(N2OC(C)(N(O)c3cccc(C)c3)CC2(C)C)c1 (stereo not drawn)	.	2	.	.	.	.
